LGR2 inh: Drosophila LGR2 receptor signaling inhibition; AID 720647; inhibition, % at 9.99 µM; HEK293 LGR2, CRE-luciferase, bursicon-stimulated, 4 h; actives 0.35% (n = 380,000);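 active = drop in luminescence signal, shown as inhibition above about 50% in the replicate tests, limit read from the data, passing the limit was not always enough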;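 also: agonist challenge used bursicon conditioned medium at about half maximal strength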
KKLEB tox: CF airway cell cytotoxicity counter-screen | KKLEB CF airway cells viability, ATPlite luminescence, overnight; hits give low values; cells stimulated with P. aeruginosa culture filtrate | activity change (cytotoxicity), % at 5 µM | actives 0.36% (n = 360,000) | AID 602141;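 active = corrected activity change at or below -50% at 5 µM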
EWS-Fli block: blocks EWS/Fli oncoprotein-driven transcription. A673 NR0B1-luciferase reporter, viability-normalised. inhibition, % at 12.6 µM. actives 0.67% (n = 350,000);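 active = mean inhibition of at least 50% after viability correction, with every replicate also passing that limit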;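 also: firefly luciferase signal divided by Alamar Blue viability fluorescence both relative to DMSO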
CF NFkB block: inhibitors of cystic fibrosis induced NF-kB | actives 0.86% (n = 360,000) | AID 588850 | KKLEB NF-kB-GFP reporter, PAF-induced, GFP fluorescence overnight | inhibition, % at 5 µM;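 active = at least 50% inhibition at 5 µM, scaled per plate between neutral and stimulator controls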;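 also: PAF is a Pseudomonas aeruginosa culture filtrate used as stimulus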
TROY NFkB inh: TROY signaling inhibition; Q293 LMP1-TROYcd NF-kB luciferase reporter, 4 h; inhibition, % at 10 µM; actives 0.98% (n = 360,000); AID 1347056;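 active = compounds whose plate-normalised and pattern-corrected inhibition of the luciferase reporter signal at the single screening dose is 50% or more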
TWEAK-Fn14 inh: TWEAK-Fn14 signaling inhibition; TWEAK-stimulated Fn14 reporter cells, luciferase luminescence, 8 h; inhibition, % at 10 µM; actives 2% (n = 360,000); AID 1159606; in the data active = inhibition above about 50%
DNA binder FP: small molecule DNA binding by fluorescence polarization; actives 2% (n = 640); salmon sperm DNA acridine orange fluorescence polarization; AC35, µM (top dose mostly 68 µM); AID 720586; shares compounds with EWS-Fli block;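 active = fitted curve reaches a 35% signal fall AC35 below twice the sample's top valid tested dose, actives reach about 48 µM in these data; inactive = the rest, including activity in the rising direction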;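 also: lower polarization ratio signals compound binding to DNA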
Hits are given with their value; 0 = inactive; - = no result shown. This is a sample that favours compounds with a hit; in the whole collection about 2.6% have one here.

SMILES | LGR2 inh | KKLEB tox | EWS-Fli block | CF NFkB block | TROY NFkB inh | TWEAK-Fn14 inh | DNA binder FP
CCCNC(=O)N(C)C[C@@H]1Oc2cc(-c3cccnc3)ccc2S(=O)(=O)N([C@@H](C)CO)C[C@H]1C | 0 | - | 0 | - | - | - | -
O=c1[nH]c(=O)n(C2C[C@H](O)[C@@H](CO)O2)cc1C(F)(F)F (stereo partly specified) | 0 | 0 | 62 | 0 | 0 | 0 | 0
CC(C)NC(=O)Nc1ccc2c(c1)C(=O)N([C@@H](C)CO)C[C@H](C)[C@@H](CN(C)C(=O)Nc1ccc(F)cc1)OCCCC[C@@H](C)O2 | 0 | - | 0 | - | - | - | -
Cc1ccc(S(=O)(=O)Nc2ccc3c(c2)C(=O)N([C@@H](C)CO)C[C@H](C)[C@@H](CN(C)Cc2ccc(C(F)(F)F)cc2)OCCCC[C@@H](C)O3)cc1 | 0 | - | 55 | - | - | - | 0
C[C@@H]1CCCCO[C@H](CN(C)S(=O)(=O)c2ccc(F)cc2)[C@@H](C)CN([C@@H](C)CO)C(=O)c2cc(NC(=O)Nc3ccc(F)cc3)ccc2O1 | 0 | - | 0 | - | - | - | -
COc1ccc(NC(=O)Nc2ccc3c(c2)C(=O)N([C@@H](C)CO)C[C@@H](C)[C@@H](CN(C)Cc2ccc(C(F)(F)F)cc2)OCCCC[C@H](C)O3)cc1 | 0 | - | 0 | - | - | - | -
C[C@@H]1CN([C@H](C)CO)C(=O)CCCn2nncc2CO[C@@H]1CN(C)Cc1ccc(-c2ccccc2)cc1 | 0 | - | 0 | - | - | - | -
COc1cccc(Nc2nc(-c3ccc4c(c3)OCCO4)cs2)c1 | - | 0 | - | 0 | 0 | 0 | -
O=C(O)c1cccc(N/N=C/c2cc(Br)cc(Br)c2O)c1 | 0 | 0 | - | 0 | 0 | 0 | -
OC[C@H]1O[C@@H](n2cnc3c(NCc4ccco4)ncnc32)[C@H](O)[C@@H]1O | 0 | 0 | 80 | 0 | 0 | 0 | 0
C[C@@H]1CCCCO[C@H](CN(C)C(=O)Cc2ccccc2)[C@@H](C)CN([C@@H](C)CO)C(=O)c2cc(NC(=O)CCC(F)(F)F)ccc2O1 | 0 | - | 0 | - | - | - | -
Cc1ccc(S(=O)(=O)Nc2ccc3c(c2)C(=O)N([C@H](C)CO)C[C@H](C)[C@@H](CN(C)Cc2ccc(C(F)(F)F)cc2)OCCCC[C@H](C)O3)cc1 | 0 | - | 69 | - | - | - | 0
CC(Sc1nn(-c2ccc(F)cc2)c(=S)s1)C(=O)c1c(N)n(C)c(=O)n(C)c1=O (stereo unspecified) | 0 | 0 | 0 | 0 | 0 | 0 | -
CCOC(=O)C1CCCCN1C(=O)CCc1c(C)nc2cc(-c3ccccc3)nn2c1C (stereo unspecified) | 0 | 0 | 51 | 0 | 0 | 69 | 0
C[C@@H]1CCCCO[C@@H](CN(C)C(=O)Cc2ccccc2)[C@@H](C)CN([C@@H](C)CO)C(=O)c2cc(NS(=O)(=O)c3ccc(F)cc3)ccc2O1 | 0 | - | 64 | - | - | - | 0
Nc1ccc(-c2cc3ccccc3oc2=O)cc1 | 0 | 0 | 79 | 0 | 60 | 82 | 0
O=c1[nH]c(=O)n([C@H]2C[C@H](O)[C@@H](CO)O2)cc1C(F)(F)F | 0 | 0 | 57 | 0 | 0 | 0 | 0
O=C(C[C@@H]1C=C[C@H](NC(=O)CC2CC2)[C@@H](CO)O1)NCc1ccc(-c2ccccc2)cc1 | 0 | - | 0 | - | - | - | -
Cc1ccc2c(=O)n3c(nc2c1)C(Cc1ccc(O)cc1)NC(=O)c1cc2ccccc2cc1-3 (stereo unspecified) | 0 | 0 | 53 | 0 | 0 | 0 | 0
C=CCOC(=O)c1sc(NC(=O)c2ccc(OC)cc2)nc1C | 0 | 0 | 56 | 0 | 0 | 0 | 0
CO[C@H]1CN(C)C(=O)c2ccc(NC(=O)NC(C)C)cc2OC[C@@H](C)N(C)C[C@H]1C | 0 | - | 0 | - | - | - | -
COc1ccc(/C=C/C(=O)c2ccc(C(=O)/C=C/c3ccc(OC)c(OC)c3)cc2)cc1OC | 0 | 0 | 62 | 0 | 0 | 0 | 0
COc1ccccc1C(=O)Nc1ccc2c(c1)C(=O)N(C)C[C@H](OC)[C@@H](C)CN(C)[C@H](C)CO2 | 0 | - | 0 | - | - | - | -
COc1ccc(/C=C2/NC(=O)N(CC(=O)Nc3cccc(C)c3)C2=O)cc1O | 0 | 0 | 62 | 0 | 0 | 0 | 0
C[C@@H]1CN([C@H](C)CO)C(=O)Cc2cc(NC(=O)Nc3ccc(C(F)(F)F)cc3)ccc2O[C@@H]1CN(C)Cc1ccc(C(=O)Nc2ccccc2N)cc1 | 0 | - | 0 | - | - | - | -
C[C@H]1CN([C@@H](C)CO)C(=O)Cc2cc(NC(=O)Cc3ccccc3)ccc2O[C@@H]1CN(C)Cc1ccc(C(=O)O)cc1 | 0 | - | 0 | - | - | - | -
C[C@@H]1CN([C@@H](C)CO)C(=O)c2cc(C#Cc3cccnc3)cnc2O[C@@H]1CN(C)Cc1ccncc1 | 0 | - | 0 | - | - | - | -

Assay outcomes deposited in PubChem BioAssay by several laboratories.
